# In PubChem BioAssay (NCI):
# Compounds without any hit were thinned out: in the full panel of roughly 83,000, 20% have a hit.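 Single-concentration screen, 48 h exposure, 96-well plates. Endpoint: percent growth. Below 10 = active.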 A number with no mark means an inactive call. Active and inactive are the calls of the source.
# How the values were obtained:
# Assay in all cases: NCI-60 one-dose screen, 48 h (100 = growth as untreated, 0 = no growth, -100 = all killed)
# Conditions in all cases: 10 µM unless noted
# SK-MEL-2 melanoma = tested on: SK-MEL-2 melanoma
# EKVX NSCLC = tested on: EKVX NSCLC
# SN12C renal = tested on: SN12C renal
# UO-31 renal = tested on: UO-31 renal
# TK-10 renal = tested on: TK-10 renal
# ACHN renal = tested on: ACHN renal
# CAKI-1 renal = tested on: CAKI-1 renal
# A498 renal = tested on: A498 renal
# CCRF-CEM leukemia = tested on: CCRF-CEM leukemia
# MOLT-4 leukemia = tested on: MOLT-4 leukemia
# SR leukemia = tested on: SR leukemia
# RPMI-8226 leukemia = tested on: RPMI-8226 leukemia
# OVCAR-8 ovarian = tested on: OVCAR-8 ovarian
# OVCAR-5 ovarian = tested on: OVCAR-5 ovarian
# OVCAR-4 ovarian = tested on: OVCAR-4 ovarian
# SK-OV-3 ovarian = tested on: SK-OV-3 ovarian
# IGROV1 ovarian = tested on: IGROV1 ovarian
# OVCAR-3 ovarian = tested on: OVCAR-3 ovarian
# HS 578T breast = tested on: HS 578T breast
# NCI/ADR-RES ovarian = tested on: NCI/ADR-RES ovarian
SMILES,growth (SK-MEL-2 melanoma),growth (EKVX NSCLC),growth (SN12C renal),growth (UO-31 renal),growth (TK-10 renal),growth (ACHN renal),growth (CAKI-1 renal),growth (A498 renal),growth (CCRF-CEM leukemia),growth (MOLT-4 leukemia),growth (SR leukemia),growth (RPMI-8226 leukemia),growth (OVCAR-8 ovarian),growth (OVCAR-5 ovarian),growth (OVCAR-4 ovarian),growth (SK-OV-3 ovarian),growth (IGROV1 ovarian),growth (OVCAR-3 ovarian),growth (HS 578T breast),growth (NCI/ADR-RES ovarian)
CC(C)Cc1ccc(C(C)C(=O)NCc2ccc(Cn3c(=O)sn(-c4ccc(Cl)cc4)c3=O)cc2)cc1 (stereo not given),107%,82.6%,84.1%,65.4%,74.2%,56.5%,74.7%,95%,96.2%,85.7%,72.2%,83.9%,79.5%,89.3%,47.4%,92%,92.2%,91.5%,71.8%,90.3%
COc1cnccc1-c1nc2ccc3[nH]ncc3c2c2c1CCCC2,81.2%,18.2%,62.4%,29.4%,60.7%,37.6%,18%,13.2%,16.4%,28.2%,8.78% (active),61.6%,69.1%,74.8%,85.9%,41.9%,33.4%,84.3%,-1.02% (active),64.2%
COc1ccc(C(=O)c2cc3c(N)c(C(=O)Nc4ccc(Cl)cc4)sc3nc2C)cc1,68.5%,86.1%,89.9%,79%,82%,74.7%,66.3%,59.9%,73.9%,82.6%,36.4%,74.6%,50.2%,86.7%,21.5%,73.5%,90.6%,73.3%,60.3%,75.3%
CN(C)C(=O)OCc1nc2c(N3CCOCC3)nc(-c3ccccc3)nc2n1C,-73.5% (active),-56.8% (active),-90.7% (active),-100% (active),-77.7% (active),-99.8% (active),-91.7% (active),-32.3% (active),-12% (active),-3.34% (active),4.42% (active),-30% (active),-5.95% (active),-85.5% (active),-82.2% (active),59.7%,-95.2% (active),-78.1% (active),-35.2% (active),-8.35% (active)
COc1cc(-c2nc3sccn3c2-c2ccnc(NCCNS(=O)(=O)c3ccc(F)cc3)n2)ccc1F,-38.3% (active),23.6%,15.1%,-11.1% (active),20.2%,0.0766% (active),8.83% (active),22.5%,2.47% (active),-15.4% (active),8.1% (active),-39.4% (active),-9.78% (active),56%,10.8%,22.9%,3.95% (active),25.3%,28.4%,8.6% (active)
CN1CCN(c2c(F)cc(NC3=C(Cl)C(=O)c4ncccc4C3=O)cc2F)CC1,99.2%,91%,84.2%,34.3%,66.9%,-63% (active),62.2%,88.1%,5.66% (active),0.45% (active),4.88% (active),67.1%,78.1%,105%,-87.8% (active),101%,57.4%,-28% (active),97.2%,89.7%
CN1CCN(C(=O)OCc2nc3c(N4CCOCC4)nc(-c4ccccc4)nc3n2C)CC1,-59.9% (active),-76.7% (active),-86.8% (active),-100% (active),-70.1% (active),-100% (active),-93.5% (active),3.05% (active),-6.94% (active),-6.95% (active),2.5% (active),-28.7% (active),4.37% (active),-86.1% (active),-86.4% (active),61.5%,-96.3% (active),-81.9% (active),-22% (active),-16.2% (active)
CC(C)Sc1nc(NN)c(C#N)c(-c2ccccc2)n1,109%,94.1%,98.8%,75.9%,107%,93%,93.6%,92.8%,94.3%,97.4%,109%,100%,96.6%,92.8%,94.5%,108%,86.3%,100%,93.6%,99.8%
c1ccc(C2CC(c3cccc(Nc4ccncc4)c3)=NN2c2ccccc2)cc1 (stereo not given),103%,91.4%,77.9%,70.3%,98.9%,90.1%,61.8%,83.2%,56.9%,18%,5.55% (active),16.2%,68.5%,81.6%,67.5%,84.1%,62.6%,78.3%,82.5%,74.2%
O=C(OCc1nc2nc(Cl)nc(N3CCOCC3)c2[nH]1)n1ccnc1,-67.1% (active),62.1%,8.48% (active),-81% (active),-77.4% (active),-100% (active),-68.8% (active),-4.23% (active),-12% (active),9.71% (active),-14.2% (active),-35.7% (active),-44.9% (active),22.3%,-38.3% (active),46.2%,2.36% (active),-84.9% (active),5.43% (active),6.27% (active)
FC(F)(F)c1cccc(Oc2ccc(Nc3ncnc4ccc(OCCCN5CCOCC5)cc34)cc2Cl)c1,82.7%,32.7%,39.6%,21.6%,46%,23.9%,35.6%,63.1%,-16.4% (active),34.3%,10.4%,32%,56.1%,59.7%,43.7%,22.1%,12.2%,51.6%,72.4%,49.9%
Cc1cc(NC(=O)c2cnc(N3CCN(CCOCCOCCOCCOCCC(=O)N[C@H](C(=O)N4C[C@H](O)C[C@H]4C(=O)N[C@@H](C)c4ccc(-c5scnc5C)cc4)C(C)(C)C)CC3)cn2)c2ncccc2c1,-17.8% (active),60%,-2.01% (active),75.8%,69.3%,37.9%,42.9%,78.6%,-1.88% (active),1.53% (active),7.46% (active),-26.5% (active),20.7%,80.4%,14.7%,63.9%,-37.8% (active),-30.8% (active),6.9% (active),90.5%
Cc1nc2sc(C(=O)Nc3cccc(Br)c3)c(N)c2cc1C(=O)c1ccc(C(F)(F)F)cc1,104%,87.7%,71%,86.3%,90.8%,49.7%,79.8%,109%,82.1%,94.7%,47%,88.6%,72.7%,82.3%,6.24% (active),91.7%,73.8%,83.2%,40.7%,80.7%
COc1ccc(-c2nc(N=Nc3c(O)[nH]c4ccccc34)nc(N3CCOCC3)c2C#N)cc1,77.9%,74.5%,73.3%,84.8%,71.5%,25%,43.3%,67.4%,75.5%,80.8%,41.7%,60.2%,44.2%,81.9%,59.5%,66.8%,87.8%,67.4%,47.5%,59.7%
COc1cc(OC)c(/C=C/C(=O)c2ccc(Nc3ncnc4ccccc34)cc2)c(OC)c1,7.01% (active),2.86% (active),25.3%,-15.8% (active),-17.9% (active),22.8%,17.8%,-26.4% (active),1.37% (active),12.7%,1.91% (active),12.2%,-44% (active),8.12% (active),6.46% (active),-42.4% (active),19.3%,-67.8% (active),-13.2% (active),-17.2% (active)
Clc1cc(Cl)cc(N2N=C(c3cccc(Nc4ccncc4)c3)CC2c2ccc3c(c2)OCO3)c1 (stereo not given),81.7%,78.8%,64.6%,39.5%,65.7%,-27.5% (active),16.4%,96.6%,-1.31% (active),-0.295% (active),2.87% (active),11.3%,-21% (active),86.7%,14.9%,74.1%,2.89% (active),52.3%,50.6%,66.9%
